From PubChem BioAssay (NCI)
The panel holds about 83,000 compounds, 20% with a hit somewhere; the sample as a whole holds those more often.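 Method: cells in 96-well plates; compound added at one concentration; 48 h incubation; percent growth measured; values under 10 scored active.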 Active and inactive are the calls of the source.

Legend:
Experiment in all cases: NCI-60 one-dose screen, 48 h (100 = growth as untreated, 0 = no growth, -100 = all killed)
Conditions in all cases: 10 µM unless noted
[1] = system: HCT-15 colon
[2] = system: HT29 colon
[3] = system: SNB-75 CNS
[4] = system: SNB-19 CNS
[5] = system: U251 CNS
[6] = system: PC-3 prostate
[7] = system: SK-MEL-5 melanoma
[8] = system: UACC-62 melanoma
[9] = system: SK-MEL-28 melanoma
[10] = system: SK-MEL-2 melanoma
[11] = system: EKVX NSCLC
[12] = system: SN12C renal
[13] = system: UO-31 renal
[14] = system: TK-10 renal
[15] = system: ACHN renal
[16] = system: A498 renal
[17] = system: CCRF-CEM leukemia
[18] = system: MOLT-4 leukemia
[19] = system: LOX IMVI melanoma
[20] = system: CAKI-1 renal

Measured: growth

O=C(Nc1ccc(-c2nc(N3CCOCC3)c3cccn3n2)cc1)Nc1cccnc1
active: [1] 6.69% | [2] 7.6% | [3] -26.5% | [4] 5.92% | [5] 7.85% | [6] 3.8% | [7] -71.5% | [8] -28.6% | [9] -17.3% | [10] -4.42% | [11] -13.5% | [12] 6.41% | [13] -9.74% | [14] -17.4% | [15] -5.66% | [16] -35% | [18] 5.84%
inactive: [17] 12.6%

COc1cc(OC)cc(C2=C3CC[C@@H]4[C@H](CC[C@]5(C)C(=O)CC[C@@H]45)C3=CC3C(O)c4cccnc4N4C(=O)COC234)c1 (some centres not stated)
inactive: [1] 100% | [2] 104% | [3] 72.9% | [4] 92% | [5] 93.8% | [6] 94.7% | [7] 98.1% | [8] 94.1% | [19] 95.9% | [10] 108% | [11] 101% | [12] 101% | [13] 86.2% | [14] 96.5% | [20] 86.6% | [16] 91.6% | [17] 104% | [18] 96.2%

COc1ccc2c3c([nH]c2c1)C(=O)c1nc(C)ccc1C3=O
inactive: [1] 22.3% | [2] 74.9% | [4] 46.1% | [5] 45.6% | [6] 45.7% | [9] 83.7% | [10] 66.7% | [11] 53.6% | [12] 38.4% | [13] 39.6% | [14] 109% | [15] 35% | [20] 51.8% | [16] 67.6% | [17] 53.2%
active: [3] -4.19% | [7] -95.1% | [8] -29.3% | [18] 7.34%

N#Cc1nn(-c2cc(=O)[nH]c3ccc(Cl)cc23)c(N)c1C#N
active: [6] -87.3% | [17] -15.8% | [18] -3.91%
inactive: [1] 108% | [2] 101% | [3] 113% | [4] 98.8% | [5] 103% | [7] 102% | [8] 81.9% | [19] 96.6% | [10] 116% | [11] 94% | [12] 104% | [13] 75.8% | [14] 105% | [20] 101% | [16] 116%

COc1ccc(OC)c(C(=O)/C=C/c2cc3c(c(OC)c2OC)OCO3)c1
inactive: [1] 47.3% | [2] 60.3% | [3] 52% | [4] 71.5% | [5] 50.4% | [6] 61.8% | [7] 68.4% | [8] 55.4% | [9] 89.7% | [10] 83.6% | [11] 73% | [12] 74.7% | [13] 63.6% | [14] 122% | [20] 52% | [16] 69.9% | [18] 52.8%

CCCCC(=O)c1ccco1
inactive: [1] 102% | [2] 103% | [3] 86.8% | [4] 86.4% | [5] 102% | [6] 85.8% | [7] 98.8% | [8] 94.9% | [9] 103% | [10] 98.6% | [11] 98.7% | [12] 87.9% | [13] 79.1% | [14] 96% | [15] 96.7% | [20] 90.2% | [16] 74.6% | [17] 92.3% | [18] 102%

COc1cnc2c(c1)C(=O)c1c-2n(CCCNCCO)c(=O)c2ccncc12
inactive: [1] 23.1% | [3] 12.1% | [11] 19.7% | [14] 15.9% | [20] 28.7% | [17] 11.1%
active: [2] 3.25% | [4] 7.52% | [5] 0.604% | [6] 6.97% | [7] -78.4% | [8] -49.1% | [9] -13.1% | [10] -2.38% | [12] 4.98% | [13] -19.8% | [15] -49.8% | [16] -33.3% | [18] -7.69%

CCOC(=O)c1c(C)nc2c(c1N)CC(=O)N2Cc1cc(F)cc(Cl)c1
inactive: [1] 80.5% | [2] 77.1% | [3] 71.6% | [4] 100% | [5] 90.8% | [6] 77.9% | [7] 74.9% | [8] 78% | [9] 105% | [10] 118% | [11] 85.3% | [12] 93.2% | [13] 84.6% | [14] 92.1% | [15] 88.2% | [20] 75.8% | [16] 76.7% | [17] 95.2% | [18] 95.9%

C[C@]12C=CC(=O)C=C1CCC1C2[C@@H](O)C[C@@]2(C)C1CC[C@]2(O)C(=O)COC(=O)CCC(=O)O (some centres not stated)
inactive: [1] 105% | [2] 105% | [3] 120% | [4] 104% | [5] 103% | [6] 93.4% | [7] 113% | [8] 104% | [10] 117% | [11] 74.2% | [12] 74.2% | [13] 92.2% | [14] 116% | [15] 102% | [20] 82.5% | [16] 89.2% | [17] 60.9% | [18] 100%

CCn1c(=S)[nH]c2c(=O)n(C)c(=O)n(C)c21
inactive: [1] 101% | [2] 112% | [3] 96.2% | [4] 100% | [5] 95.9% | [6] 100% | [7] 106% | [8] 116% | [9] 109% | [10] 103% | [11] 95.1% | [12] 101% | [13] 93.9% | [14] 108% | [15] 97.6% | [20] 102% | [16] 113% | [17] 102% | [18] 98.2%

O=C(Cn1c(=O)sc2ccccc21)NNS(=O)(=O)c1ccccc1[N+](=O)[O-]
inactive: [1] 103% | [2] 99.3% | [3] 83.3% | [4] 103% | [5] 97.9% | [6] 96.2% | [7] 101% | [8] 98.8% | [9] 104% | [10] 103% | [11] 98.5% | [12] 109% | [13] 86.1% | [14] 104% | [15] 101% | [20] 85.2% | [16] 110% | [17] 102% | [18] 101%

COc1ccc(-c2nc3c(c(-c4ccccc4)nn3-c3ccccc3)c(-c3ccc(N4CCN(C)CC4)cc3)c2C#N)cc1
inactive: [1] 56.2% | [2] 80.5% | [3] 106% | [4] 95.2% | [5] 77.4% | [6] 94.3% | [7] 97.8% | [8] 100% | [9] 97.5% | [10] 106% | [11] 104% | [12] 93.7% | [13] 76.2% | [14] 99% | [15] 95.3% | [20] 90% | [16] 99.6% | [17] 85.3% | [18] 69.4%

S=C(Nc1ccc(-c2nc(N3CCOCC3)c3cccn3n2)cc1)Nc1cccnc1
inactive: [1] 18.4% | [2] 22.8% | [3] 36.5% | [4] 32.2% | [5] 31.7% | [6] 16.4% | [7] 58.2% | [8] 25.4% | [9] 45.9% | [10] 43.5% | [11] 46.7% | [12] 28.8% | [13] 15.1% | [14] 21.4% | [15] 37.3% | [20] 60.6% | [17] 22.1% | [18] 36.8%
active: [16] -13.3%

N#Cc1cccc(F)c1
inactive: [1] 97.8% | [2] 104% | [3] 127% | [4] 94.4% | [5] 110% | [6] 102% | [7] 107% | [8] 102% | [19] 107% | [10] 103% | [12] 99.2% | [13] 84.9% | [14] 106% | [15] 95.6% | [20] 94.6% | [16] 129% | [17] 104% | [18] 107%

CN1CCN(c2ccc(C(=O)Nc3cccc(C#Cc4cccc5[nH]nc(N)c45)c3)cc2C(F)(F)F)CC1
active: [1] -53.9% | [2] -35.9% | [3] -38.2% | [4] -78.4% | [5] -69.1% | [6] -75.4% | [7] -27.8% | [8] -79.2% | [9] -66.4% | [12] 3.37% | [13] -62% | [14] -30.2% | [15] -46.2% | [20] -96.2% | [16] 5.93% | [17] -25.3% | [18] -56.3%
inactive: [10] 27.7% | [11] 17.1%

C=CCn1c(SCC(=O)NCc2cc(C)c(O)c(C)c2)nc2ccc(Cl)cc2c1=O
inactive: [1] 95.6% | [2] 102% | [3] 67.5% | [4] 99.7% | [5] 102% | [6] 96.1% | [7] 93.2% | [8] 81.9% | [9] 109% | [10] 101% | [11] 111% | [12] 107% | [13] 74.6% | [14] 113% | [15] 98.9% | [20] 112% | [16] 106% | [17] 86.3% | [18] 81.6%
